# Unmarked numbers belong to inactive results. The call rests on the fitted dose curve; in most records, active means well fitted activation curve with a large enough effect; inconclusive means small, poorly fitted or top-dose-only effect; inactive means flat fitted curve, though single readings scatter.
# Assay: Confirmation and Secondary Assay for Modulators of Hemoglobin Beta Chain Splicing at IVS2 705 locus (AID 930); further: % of control where 0% means no effect
# Settings: HeLa EGFP-705 splicing reporter, GFP fluorescence, 48 h; series mostly up to 46.1 µM; activation: at the top concentration
# Text: NIH Chemical Genomics Center [NCGC] NIH Molecular Libraries Screening Centers Network [MLSCN] MLSCN Grant: 1 X01 MH080684-01 PI Name: Dr. Ryszard Kole NCGC Assay Overview: Modulation of Alternative Splicing as Therapy Abnormal splicing is associated with a number of diseases, including cancer and genetic diseases such as cystic fibrosis, muscular dystrophy and beta-thalassemia. Alteration of disease associated splicing patterns provides a promising target for treatment. […] Mutations in the second intron of the b-globin gene at positions 654 or 705 are clinically relevant and cause mis-splicing which results in an out of frame gene product. […] EGFP-705 HeLa Cells as screen system. HeLa cell lines were stably transfected with a construct in which the EGFP (enhanced green fluorescent protein) cDNA was interrupted by the second intron of the beta-globin gene (IVS2-705). The ISV2 intron contains mutations which cause mis-splicing of EGFP and premature termination of EGFP which results in a nonfluorescent protein product. […] Expression of the transgene was driven by the CMV promoter. We concluded that a low molecular weight compound, which restored correct splicing of intron 2 would also generate functional EGFP protein, resulting in a fluorescent signal. Thus, the HeLa cells that express the EGFP-705 construct can be used for validation of splice site specificity of compounds identified in primary screening of the ISV2 654 construct.
# NCGC Assay Protocol Summary: Confirmatory Screening. Freshly thawed HeLa EGFP-705 cells were seeded in 5 ul of optimem media (Invitrogen) containing 2 % fetal calf serum (Hyclone) and 1x penicillin/streptomycin (Invitrogen) at a concentration of 500 cells per well in 1536-well plates. Cells were incubated overnight at 37C in 5% CO2. The next day, cells were treated with DMSO, 500 nM antisense ISV2 654 PNA control oligo, or library compound and allowed to grow at 37C in 5% CO2 for 2 days. The PNA oligo blocked the mutation site in the intron and allowed proper (wild type) splicing to occur, resulting in full length EGFP expression and also allowed for optimization of the assay parameters. Plates were read in the Acumen Explorer (TTP Labtech) using 488 nm laser excitation and 500-520 nm emission PMT filter in a 1 x 8 uM capture mode. Fluorescnet objects ranging in size from 5 to 250 uM were measured and the total peak GFP intensity for each well was used for data analysis. Keywords: Thalassemia, beta-thalassemia, beta-globin, EGFP, ISV2 654, ISV2 705, SSO, PNA, antisense, splicing, MLSMR, MLSCN, NIH Roadmap, qHTS, NCGC
row,SMILES,activation [%]
1,CN(C)CC/C=C1\c2ccccc2Sc2ccc(Cl)cc21,-1.59
2,CCCCC1=NC2(CCCC2)C(=O)N1Cc1ccc(-c2ccccc2-c2nn[nH]n2)cc1,3.68
3,Oc1c(I)cc(Cl)c2cccnc12,-1.18
4,COc1ccc(CCN2CCC(Nc3nc4ccccc4n3Cc3ccc(F)cc3)CC2)cc1,-0.253
5,O=C1c2ccccc2C(=O)C1c1ccccc1,0.48
6,O=c1ccc2ccccc2o1,-0.412
7,CC(=O)Oc1ccc(C(c2ccc(OC(C)=O)cc2)c2ccccn2)cc1,0.947
8,O=C(COc1ccc(Cl)cc1)N1CCN(Cc2ccc3c(c2)OCO3)CC1,5.08
9,Oc1c(I)cc(I)c2cccnc12,-0.251
10,CCCCc1nc(Cl)c(CO)n1Cc1ccc(-c2ccccc2-c2nn[nH]n2)cc1,-0.0165
11,CO/N=C1\CN(c2nc3c(cc2F)c(=O)c(C(=O)O)cn3C2CC2)CC1CN (stereo not given),0.925
12,CCCCOc1ccc(C(=O)CCN2CCCCC2)cc1,3.27
13,C=CCc1ccc(O)c(OC)c1,4.67
14,C=C(CC)C(=O)c1ccc(OCC(=O)O)c(Cl)c1Cl,-1.37
15,O=C(OCC(O)CO)c1ccccc1Nc1ccnc2cc(Cl)ccc12 (stereo not given),1.01
16,CCCCC(CC)CN=C(N)NC(N)=NCCCCCCN=C(N)NC(N)=NCC(CC)CCCC (stereo not given),0.861
17,CCCC(=O)Nc1ccc(OCC(O)CNC(C)C)c(C(C)=O)c1 (stereo not given),2.31
18,CCN1CCN(c2cc3c(cc2F)c(=O)c(C(=O)O)cn3C2CC2)CC1,1.27
19,CCOc1ccc(Cc2nccc3cc(OCC)c(OCC)cc23)cc1OCC,-1.3
20,CCN(CC)CCOC(=O)C(c1ccccc1)C1CCCCC1 (stereo not given),2.71

row,SMILES,activation [%]
1,Nc1ccc(C(=O)O)cc1,-0.086
2,CCCCOc1cc(C(=O)NCCN(CC)CC)c2ccccc2n1,1.13
3,OC(CCN1CCCCC1)(c1ccccc1)c1ccccc1,-1.26
4,CC(Cc1cccc(C(F)(F)F)c1)NCCOC(=O)c1ccccc1 (stereo not given),-0.362
5,O=C1OC(c2ccc(O)cc2)(c2ccc(O)cc2)c2ccccc21,-0.405
6,CC(=O)Nc1c(I)cc(I)c(C(=O)O)c1I,0.646
7,CN(C)/N=N/c1nc[nH]c1C(N)=O,-0.138
8,CCOC(=O)n1ccn(C)c1=S,1.96
9,Cc1cc(=O)n(-c2ccccc2)n1C,0.779
10,OCc1ccccc1O,-0.533
11,CC/C(=C(/CC)c1ccc(O)cc1)c1ccc(O)cc1,-0.117
12,NC(=NCCCCCCN=C(N)/N=C(\N)Nc1ccc(Cl)cc1)/N=C(\N)Nc1ccc(Cl)cc1,0.597
13,CCn1cc(C(=O)O)c(=O)c2cnc(N3CCCC3)nc21,2.46
14,CC(=O)N(O)CCCCCNC(=O)CCC(=O)N(O)CCCCCNC(=O)CCC(=O)N(O)CCCCCN,2.43
15,COC1=CC(=O)C[C@@H](C)[C@]12Oc1c(Cl)c(OC)cc(OC)c1C2=O,1.64
16,COc1cc(OC)cc(OC)c1,0.43
17,CCN(CCCc1ccccc1)CCCc1ccccc1,1.9
18,CCCCCCCCCCCCCCCCOP(=O)([O-])OCC[N+](C)(C)C,1.14
19,CN1CCC(=C2c3ccccc3Sc3ccccc32)CC1,0.768
20,COc1ccc(OC)c(C(O)CNC(=O)CN)c1 (stereo not given),-0.679
